# High-throughput results deposited in PubChem by National Center for Advancing Translational Sciences (NCATS).
# HT1080 IDH1KD tx: qHTS for induction of synthetic lethality in tumor cells producing 2HG: qHTS for the HT-1080-IDH1KD cell line; HT-1080 IDH1 knockdown viability, ATP luminescence, 48 h; Potency, µM (titrated, usually from 46.1 µM), without a hit: at the highest dose activity, negative = toxicity, actives largely listed as cytotoxic; actives 2% (n = 360,000);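 also: 0% = DMSO wells and -100% = cell-free medium wells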
#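 In this qHTS, HT-1080 cells depleted of IDH1 are exposed for 48 h at 37 °C to compound titrations. Toxicity is scored from CellTiter-Glo luminescence, with DMSO as full viability and medium alone as none.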
# KB-3-1 tox: qHTS assay for MDR1-selective chemotherapeutics: Primary screen using the parental adenocarcinoma cell KB-3-1; Potency, µM (top dose mostly 46.1 µM), usual class: cytotoxic; AID 1347075, 2019; KB-3-1 viability, CellTiter-Glo ATP luminescence, 72 h; actives 1.4% (n = 400,000); also: % is scaled to controls: 0 for no effect and ±100 for the full control effect; nearly all actives have a fitted effect of over 60% in size
#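 72 h, 37 °C compound treatment of KB-3-1 parental cells; CellTiter-Glo added, 10 min, luminescence read. Data corrected against DMSO-only plates and normalized before curve fitting.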
# SW480 rerep: A quantitative high throughput screen for small molecules that induce DNA re-replication in SW480 colon adenocarcinoma cells | actives 1.8% (n = 340,000) | Potency, µM (highest dose often 46.1 µM), for inactives: top-dose re-replication activation, hits mostly activators | SW480 DNA re-replication, Hoechst DNA content imaging, 48 h; also: % of control where 0% means no effect; nearly all actives have a fitted effect of over 55% in size
#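 Image-based DNA-content assay: after two days of treatment, nuclei were labelled with the DNA dye Hoechst and imaged, and hits were compounds raising the count of nuclei showing high fluorescence intensity.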
# MCF10A rereplic: A quantitative high throughput screen for small molecules that induce DNA re-replication in MCF 10a normal breast cells; Potency, µM (series often up to 46.1 µM), for the others: at the highest dose activity, positive = re-replication, actives largely listed as activators; AID 624296, 2012; actives 2.9% (n = 350,000); MCF 10A DNA re-replication, Hoechst nuclear intensity, 48 h; also: % of control where 0% means no effect; nearly all actives have a fitted effect of over 50% in size
# HT1080NT lethal: qHTS for induction of synthetic lethality in tumor cells producing 2HG: qHTS for the HT-1080-NT fibrosarcoma cell line | AID 686970, 2013 | Potency, µM (highest dose often 46.1 µM), without a hit: top-dose activity, negative = less viability, actives largely listed as cytotoxic | actives 1.6% (n = 360,000) | HT-1080-NT fibrosarcoma viability, CellTiter-Glo ATP luminescence, 48 h;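 also: NT is the 2HG producing partner of a matched IDH1 knockdown line; 0% = DMSO-treated cells and -100% = media-only wells without cells; nearly all actives have a fitted effect of over 55% in size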
#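 750 cells/well, RPMI + 5% FBS; 2 h settle, compound pin-transfer, 48 h at 37 degrees C. CellTiter-Glo 10 min RT, luminescence. Normalized to DMSO and media-only wells.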
# KB-V1 MDR tox: qHTS assay for MDR1-selective chemotherapeutics: Primary screen using the drug-selected MDR subline cells KB-V1; KB-V1 MDR cells viability, CellTiter-Glo, 72 h; Potency, µM (series often up to 46.1 µM), usual class: cytotoxic; actives 3.4% (n = 400,000); also: % is scaled to controls: 0 for no effect and ±100 for the full control effect; nearly all actives have a fitted effect of over 60% in size
#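 Readout: CellTiter-Glo luminescence, 10 min after addition. Cells: KB-V1 MDR subline, 72 h at 37 degrees C with compound. Analysis: corrected, normalized data fitted to concentration-effect curves.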
# Active calls of the source: *; i = inactive; ? = inconclusive; nt = no result given; [ ] = dose if it differs, or a comment. Rows were chosen to be rich in hits. Some 8% of all compounds tested hit in one or more screens of this group. Calls follow the shape of the dose curve; as a rule, active = well fitted curve in the direction sought with a large enough effect; inconclusive = small, poorly fitted or top-dose-only effect, or another doubt; inactive = no such curve, though single readings can be large; an effect the other way counts as inactive or inconclusive. Potency is read from the fitted curve at half-maximal effect.
SMILES,HT1080 IDH1KD tx,KB-3-1 tox,SW480 rerep,MCF10A rereplic,HT1080NT lethal,KB-V1 MDR tox
CCn1nc(C(=O)Nc2nc(-c3ccccn3)cs2)c2ccccc2c1=O,-23%,i,-1%,10%,0%,i
CCCCCN1C=CC(=C2C(=O)c3ccccc3C2=O)C=C1,9.2µM*,i,8%,7%,23µM*,9.2µM*
O=C(CSC1=NS(=O)(=O)c2cc(F)ccc2N1)Nc1ccccc1,-8%,i,-27%,?,-15%,?
COCCNS(=O)(=O)c1cc(-c2nn(C)c(=O)c3ccccc23)ccc1C,-11%,i,-4%,0%,-20%,?
COc1ccc(C)cc1S(=O)(=O)N1CCCCCC1,2%,i,10%,?,6%,i
COc1ccc(CNC(=O)CS(=O)(=O)c2cccc3nsnc23)cc1,nt,i,nt,nt,nt,i
O=C(CN1CCN(S(=O)(=O)c2ccc(F)cc2)CC1)Nc1ccc(Cl)c(C(F)(F)F)c1,-13%[9.24 µM],?,?,?,?,16µM*
Cc1sc(NC(=O)CN2CCOCC2)nc1-c1ccc2c(c1)CCN2S(=O)(=O)c1ccccc1,?,?,-1%,?,?,4.1µM*
COc1ccc(C2=C(N)c3ccccc3C2=O)cc1,?,i,0%,2%,-29%,i
COc1cccc(NC(=O)CSc2nc3ccccc3c(=O)n2Cc2cccs2)c1,-1%,i,5%,9%,10%,5.2µM*
CCN(CC)c1cc(C)c2cc(NC(=O)/C=C/c3ccccc3OC(C)C)ccc2n1,nt,i,nt,nt,nt,i
COc1ccc(-c2cn3cc(C(F)(F)F)cc(Cl)c3n2)cc1,?,?,18µM*,24%,?,?
COc1cccc(NC(=O)c2cc3c(-c4ccc(Cl)cc4)nn(C)c3s2)c1,nt,i,nt,nt,nt,i
COc1cccc(OC)c1C(=O)Nc1cccc(S(=O)(=O)Nc2ccccc2Cl)c1,1%,i,-1%,11%,0%,i
COc1ccc2ccccc2c1/C=N/n1cnnc1,-1%,i,-5%,1%,1%,i
COc1cccc(C(=O)N/N=C(/c2ccccc2)c2ccccn2)c1,0.89µM*,?,?,?,?,i
CC(C)c1ccc(C(=O)Nc2ccc(-c3nc4ccccc4s3)c(Cl)c2)cc1,nt,i,nt,nt,nt,i
COc1ccc2c(c1)CC(C(=O)NCCCN1CCN(c3ccc(F)cc3)CC1)CO2 (stereo not given),nt,i,nt,nt,nt,i
Cc1c(C(=O)OCC2CCCCC2)[nH]c2c1C(=O)CC(c1ccccc1Cl)C2 (stereo not given),nt,i,nt,nt,nt,?
S=C(Nc1ccc(Cl)c(Cl)c1)NC1CCN(Cc2ccccc2)CC1,23µM*,?,?,?,26µM*,?
COc1ccc(NC2=C(Cl)C(=O)N(CCc3ccccc3)C2=O)cc1,-7%,i,2%,0%,-1%,i
CCCCN(C)CCNC(=S)Nc1ccc2nc(N3CCN(CC)CC3)cc(C)c2c1,29µM*,i,?,?,18µM*,i
CCOC(=O)/C(=C\c1cccc(O)c1)c1nc2sc(C)c(C)c2c(=O)[nH]1,?,?,?,2.3µM*,?,?
COc1ccc(/C=C2\SC(=S)N(CCC(=O)NC3C=CS(=O)(=O)C3)C2=O)cc1 (stereo not given),4%,i,1%,?,19%,i
O=C(NC1CCCC1)c1ccc(Cl)s1,-2%,i,21%,1%,11%,i
SMILES,HT1080 IDH1KD tx,KB-3-1 tox,SW480 rerep,MCF10A rereplic,HT1080NT lethal,KB-V1 MDR tox
CC(C)(C)C(=O)Nc1ccc2nc(SCC(=O)N3CCc4ccccc43)sc2c1,nt,?,nt,nt,nt,i
CCC(=O)N(C1=C(NC(C)C)C(=O)c2ccccc2C1=O)C(C)C,-3%,?,-9%,6%,-16%,?
O=c1c2ccccc2c(C=Nc2cccc(O)c2)c(O)n1-c1ccc2c(c1)OCO2,1%,?,?,15µM*,-6%,i
O=C(CCN1CCN(c2ccccc2)CC1)N/N=C/c1ccccc1OC(F)F,?,i,3.3µM*,10%,-21%,i
COc1ccc(C(=S)N2CCN(c3cccc(Cl)c3)CC2)c(OC)c1,?,6.5µM*,4.1µM*,7.3µM*,?,i
CCNC(=O)NC(=O)CSc1ccc(S(=O)(=O)N(C)C2CCCCC2)cn1,0%,i,-3%,7%,-9%,21µM*
O=C(NCCc1ccccc1)C(c1cccs1)N(C(=O)c1csnn1)C1CC1 (stereo not given),-4%,i,10%,-5%,1%,i
O=C(CN1C(=O)/C(=C\c2cccc(F)c2)Oc2ccccc21)N1CCN(c2ccccn2)CC1,5%,?,-67%,9%,16%,i
Cc1ccc(C(=O)Nc2ccncc2)cc1S(=O)(=O)N1CCCCC1,-17%,?,nt,nt,-2%,15µM*
O=C(c1cccn2c(=O)c3cc(Cl)ccc3nc12)N1CCN(Cc2ccc3c(c2)OCO3)CC1,-27%,?,18µM*,10µM*,5%[9.24 µM],i
CC(C)(O)C#Cc1ccc(C(=O)N2CCN(c3ccc([N+](=O)[O-])cc3)CC2)cc1,-12%,i,-3%,10%,-6%,i
CC(C)(C)OC(=O)N1CCC(c2c(C(=O)N3CCCCC3)cnn2-c2ccccc2Cl)CC1,nt,i,nt,nt,nt,i
CCOc1ccc(-c2cccc(NS(=O)(=O)c3c(C)cc(C)cc3C)c2)nn1,nt,i,nt,nt,nt,?
Cc1ccc(Nc2c(-c3ccccn3)nc3cccc(C)n23)cc1,7.3µM*,5.2µM*,1%,?,12µM*,6.5µM*
COc1ccc(OC)c(NC2=NC3(CCCC3)N=C(N)N2)c1,-28%,?,1%,14%,-18%,i
